Tests used:
[1] = target: T1, Tyrosine-protein kinase receptor TYRO3 (Homo sapiens) (UniProt Q06418); conditions: at 1 µM
T1 sequence (whole entry): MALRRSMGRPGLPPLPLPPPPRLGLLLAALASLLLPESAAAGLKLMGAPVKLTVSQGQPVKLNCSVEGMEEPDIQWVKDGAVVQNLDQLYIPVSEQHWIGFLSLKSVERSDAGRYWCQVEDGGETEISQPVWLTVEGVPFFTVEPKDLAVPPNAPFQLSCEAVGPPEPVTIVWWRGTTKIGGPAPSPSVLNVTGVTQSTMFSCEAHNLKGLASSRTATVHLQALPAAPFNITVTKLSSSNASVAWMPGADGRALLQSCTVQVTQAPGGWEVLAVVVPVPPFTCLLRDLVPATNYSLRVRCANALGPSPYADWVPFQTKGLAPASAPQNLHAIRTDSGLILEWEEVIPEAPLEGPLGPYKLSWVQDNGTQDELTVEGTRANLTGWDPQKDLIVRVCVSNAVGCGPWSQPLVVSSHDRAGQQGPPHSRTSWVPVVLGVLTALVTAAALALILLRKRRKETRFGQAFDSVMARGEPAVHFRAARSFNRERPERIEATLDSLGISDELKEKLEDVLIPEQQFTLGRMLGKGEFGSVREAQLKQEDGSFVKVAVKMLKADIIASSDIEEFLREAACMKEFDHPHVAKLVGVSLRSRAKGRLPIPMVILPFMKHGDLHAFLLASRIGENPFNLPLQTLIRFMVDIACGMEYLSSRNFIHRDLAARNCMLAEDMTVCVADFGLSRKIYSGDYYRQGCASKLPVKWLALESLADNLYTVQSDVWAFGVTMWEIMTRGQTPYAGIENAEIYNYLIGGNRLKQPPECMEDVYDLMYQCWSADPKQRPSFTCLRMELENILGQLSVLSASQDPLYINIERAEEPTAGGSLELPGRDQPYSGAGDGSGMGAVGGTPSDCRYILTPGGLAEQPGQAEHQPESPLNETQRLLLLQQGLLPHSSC

[2] = target: Tyrosine-protein kinase Yes (Homo sapiens) (UniProt P07947); conditions: at 0.1 µM
Sequence of Tyrosine-protein kinase Yes (Homo sapiens) (P07947 2-543 limits assumed): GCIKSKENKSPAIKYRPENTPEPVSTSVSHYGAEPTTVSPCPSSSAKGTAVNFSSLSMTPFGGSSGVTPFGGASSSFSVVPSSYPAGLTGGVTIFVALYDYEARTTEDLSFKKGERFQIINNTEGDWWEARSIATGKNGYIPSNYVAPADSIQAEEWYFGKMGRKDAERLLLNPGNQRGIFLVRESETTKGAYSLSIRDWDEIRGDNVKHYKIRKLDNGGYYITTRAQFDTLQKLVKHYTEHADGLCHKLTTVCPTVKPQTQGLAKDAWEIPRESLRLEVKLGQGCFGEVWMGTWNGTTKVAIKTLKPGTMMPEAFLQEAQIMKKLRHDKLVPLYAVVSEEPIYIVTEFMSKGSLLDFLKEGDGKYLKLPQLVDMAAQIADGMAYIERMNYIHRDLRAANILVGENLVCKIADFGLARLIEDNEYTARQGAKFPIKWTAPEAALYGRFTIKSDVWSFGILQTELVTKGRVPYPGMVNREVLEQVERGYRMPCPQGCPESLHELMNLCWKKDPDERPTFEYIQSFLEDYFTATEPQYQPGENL

[3] = target: Tyrosine-protein kinase Yes (Homo sapiens) (UniProt P07947); conditions: at 1 µM
[4] = target: T2, Tyrosine-protein kinase ZAP-70 (Homo sapiens) (UniProt P43403); conditions: at 0.1 µM
T2 sequence (whole entry): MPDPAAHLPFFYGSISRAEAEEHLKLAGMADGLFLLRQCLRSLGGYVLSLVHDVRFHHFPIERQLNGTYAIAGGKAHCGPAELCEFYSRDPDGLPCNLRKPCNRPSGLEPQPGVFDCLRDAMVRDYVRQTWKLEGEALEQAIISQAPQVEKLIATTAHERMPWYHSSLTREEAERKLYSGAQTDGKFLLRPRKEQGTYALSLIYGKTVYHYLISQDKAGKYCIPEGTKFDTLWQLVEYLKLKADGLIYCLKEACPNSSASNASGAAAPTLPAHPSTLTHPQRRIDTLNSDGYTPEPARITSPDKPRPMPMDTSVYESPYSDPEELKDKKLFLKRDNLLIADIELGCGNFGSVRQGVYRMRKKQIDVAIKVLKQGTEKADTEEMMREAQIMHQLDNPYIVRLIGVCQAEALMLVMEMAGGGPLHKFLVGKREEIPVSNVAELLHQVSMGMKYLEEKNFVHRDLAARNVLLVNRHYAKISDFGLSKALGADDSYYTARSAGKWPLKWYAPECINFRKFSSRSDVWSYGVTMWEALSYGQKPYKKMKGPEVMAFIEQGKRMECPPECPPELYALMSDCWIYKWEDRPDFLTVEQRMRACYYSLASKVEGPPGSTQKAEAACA

[5] = target: T2, Tyrosine-protein kinase ZAP-70 (Homo sapiens); conditions: at 1 µM
[6] = target: Serine/threonine-protein kinase B-raf (Homo sapiens) (UniProt P15056); conditions: at 0.1 µM
Sequence of Serine/threonine-protein kinase B-raf (Homo sapiens) (P15056 whole entry): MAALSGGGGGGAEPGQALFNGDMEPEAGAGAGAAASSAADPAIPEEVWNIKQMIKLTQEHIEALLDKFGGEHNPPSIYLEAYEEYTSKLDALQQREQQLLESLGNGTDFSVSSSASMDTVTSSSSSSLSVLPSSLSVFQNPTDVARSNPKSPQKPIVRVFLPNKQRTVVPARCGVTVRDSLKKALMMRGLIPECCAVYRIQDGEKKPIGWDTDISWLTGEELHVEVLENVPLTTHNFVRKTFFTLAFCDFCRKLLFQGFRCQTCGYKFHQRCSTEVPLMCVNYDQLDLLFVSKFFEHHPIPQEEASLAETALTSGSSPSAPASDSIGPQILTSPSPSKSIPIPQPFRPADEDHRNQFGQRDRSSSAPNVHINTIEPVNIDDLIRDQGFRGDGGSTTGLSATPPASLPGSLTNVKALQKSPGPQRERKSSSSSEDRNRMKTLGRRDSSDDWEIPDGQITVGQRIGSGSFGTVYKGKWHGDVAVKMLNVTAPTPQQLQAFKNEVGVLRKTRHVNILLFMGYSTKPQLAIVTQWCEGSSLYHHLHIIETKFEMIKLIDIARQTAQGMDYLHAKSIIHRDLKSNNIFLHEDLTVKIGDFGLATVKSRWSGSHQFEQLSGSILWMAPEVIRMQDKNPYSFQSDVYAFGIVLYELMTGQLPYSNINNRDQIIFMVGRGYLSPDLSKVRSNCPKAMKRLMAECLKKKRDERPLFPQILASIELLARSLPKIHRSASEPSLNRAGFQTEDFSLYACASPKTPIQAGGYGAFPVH

[7] = target: Serine/threonine-protein kinase B-raf (Homo sapiens) (UniProt P15056); conditions: at 1 µM
[8] = system: Serine/threonine-protein kinase B-raf (Homo sapiens), P15056 [V600E]; conditions: at 0.1 µM
Sequence of Serine/threonine-protein kinase B-raf (Homo sapiens), P15056 [V600E] (P15056 whole entry V600E): as the sequence (P15056 whole entry) above, with V600E counted along it

[9] = system: Serine/threonine-protein kinase B-raf (Homo sapiens), P15056 [V600E]; conditions: at 1 µM
[10] = target: RAF proto-oncogene serine/threonine-protein kinase (Homo sapiens) (UniProt P04049); conditions: at 0.1 µM
Sequence of RAF proto-oncogene serine/threonine-protein kinase (Homo sapiens) (P04049 whole entry): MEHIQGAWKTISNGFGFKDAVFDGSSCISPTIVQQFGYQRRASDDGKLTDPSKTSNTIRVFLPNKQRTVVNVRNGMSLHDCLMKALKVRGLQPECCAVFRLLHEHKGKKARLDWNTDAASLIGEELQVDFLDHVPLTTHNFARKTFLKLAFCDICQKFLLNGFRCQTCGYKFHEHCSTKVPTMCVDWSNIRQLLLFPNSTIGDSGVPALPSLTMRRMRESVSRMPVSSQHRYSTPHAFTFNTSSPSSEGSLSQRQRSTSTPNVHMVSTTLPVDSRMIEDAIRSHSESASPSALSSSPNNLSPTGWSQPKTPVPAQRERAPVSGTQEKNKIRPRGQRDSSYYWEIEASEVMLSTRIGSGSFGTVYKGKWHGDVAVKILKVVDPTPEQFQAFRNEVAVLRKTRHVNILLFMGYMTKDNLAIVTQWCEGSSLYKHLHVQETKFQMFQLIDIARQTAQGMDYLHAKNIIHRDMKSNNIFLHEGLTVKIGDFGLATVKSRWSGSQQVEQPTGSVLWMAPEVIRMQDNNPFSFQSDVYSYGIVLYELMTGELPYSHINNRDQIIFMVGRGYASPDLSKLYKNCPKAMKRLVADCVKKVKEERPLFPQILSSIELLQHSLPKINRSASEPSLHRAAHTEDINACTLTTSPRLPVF

[11] = target: RAF proto-oncogene serine/threonine-protein kinase (Homo sapiens) (UniProt P04049); conditions: at 1 µM
[12] = target: T3, Interleukin-1 receptor-associated kinase 4 (Homo sapiens) (UniProt Q9NWZ3); conditions: at 0.1 µM
T3 sequence (whole entry): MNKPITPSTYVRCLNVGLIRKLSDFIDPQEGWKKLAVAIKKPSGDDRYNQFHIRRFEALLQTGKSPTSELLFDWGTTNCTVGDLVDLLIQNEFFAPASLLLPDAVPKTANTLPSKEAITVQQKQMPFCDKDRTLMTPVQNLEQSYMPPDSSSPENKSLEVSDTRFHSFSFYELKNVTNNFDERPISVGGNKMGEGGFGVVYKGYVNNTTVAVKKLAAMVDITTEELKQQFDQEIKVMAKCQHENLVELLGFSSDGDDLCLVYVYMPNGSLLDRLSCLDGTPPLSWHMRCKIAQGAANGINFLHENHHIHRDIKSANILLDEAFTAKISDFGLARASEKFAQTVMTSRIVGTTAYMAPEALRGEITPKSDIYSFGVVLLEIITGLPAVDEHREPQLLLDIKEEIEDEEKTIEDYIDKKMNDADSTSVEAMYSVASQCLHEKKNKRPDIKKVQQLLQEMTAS

[13] = target: T3, Interleukin-1 receptor-associated kinase 4 (Homo sapiens); conditions: at 1 µM
[14] = target: Leucine-rich repeat serine/threonine-protein kinase 2 (Homo sapiens) (UniProt Q5S007); conditions: at 0.1 µM
Sequence of Leucine-rich repeat serine/threonine-protein kinase 2 (Homo sapiens) (Q5S007 whole entry): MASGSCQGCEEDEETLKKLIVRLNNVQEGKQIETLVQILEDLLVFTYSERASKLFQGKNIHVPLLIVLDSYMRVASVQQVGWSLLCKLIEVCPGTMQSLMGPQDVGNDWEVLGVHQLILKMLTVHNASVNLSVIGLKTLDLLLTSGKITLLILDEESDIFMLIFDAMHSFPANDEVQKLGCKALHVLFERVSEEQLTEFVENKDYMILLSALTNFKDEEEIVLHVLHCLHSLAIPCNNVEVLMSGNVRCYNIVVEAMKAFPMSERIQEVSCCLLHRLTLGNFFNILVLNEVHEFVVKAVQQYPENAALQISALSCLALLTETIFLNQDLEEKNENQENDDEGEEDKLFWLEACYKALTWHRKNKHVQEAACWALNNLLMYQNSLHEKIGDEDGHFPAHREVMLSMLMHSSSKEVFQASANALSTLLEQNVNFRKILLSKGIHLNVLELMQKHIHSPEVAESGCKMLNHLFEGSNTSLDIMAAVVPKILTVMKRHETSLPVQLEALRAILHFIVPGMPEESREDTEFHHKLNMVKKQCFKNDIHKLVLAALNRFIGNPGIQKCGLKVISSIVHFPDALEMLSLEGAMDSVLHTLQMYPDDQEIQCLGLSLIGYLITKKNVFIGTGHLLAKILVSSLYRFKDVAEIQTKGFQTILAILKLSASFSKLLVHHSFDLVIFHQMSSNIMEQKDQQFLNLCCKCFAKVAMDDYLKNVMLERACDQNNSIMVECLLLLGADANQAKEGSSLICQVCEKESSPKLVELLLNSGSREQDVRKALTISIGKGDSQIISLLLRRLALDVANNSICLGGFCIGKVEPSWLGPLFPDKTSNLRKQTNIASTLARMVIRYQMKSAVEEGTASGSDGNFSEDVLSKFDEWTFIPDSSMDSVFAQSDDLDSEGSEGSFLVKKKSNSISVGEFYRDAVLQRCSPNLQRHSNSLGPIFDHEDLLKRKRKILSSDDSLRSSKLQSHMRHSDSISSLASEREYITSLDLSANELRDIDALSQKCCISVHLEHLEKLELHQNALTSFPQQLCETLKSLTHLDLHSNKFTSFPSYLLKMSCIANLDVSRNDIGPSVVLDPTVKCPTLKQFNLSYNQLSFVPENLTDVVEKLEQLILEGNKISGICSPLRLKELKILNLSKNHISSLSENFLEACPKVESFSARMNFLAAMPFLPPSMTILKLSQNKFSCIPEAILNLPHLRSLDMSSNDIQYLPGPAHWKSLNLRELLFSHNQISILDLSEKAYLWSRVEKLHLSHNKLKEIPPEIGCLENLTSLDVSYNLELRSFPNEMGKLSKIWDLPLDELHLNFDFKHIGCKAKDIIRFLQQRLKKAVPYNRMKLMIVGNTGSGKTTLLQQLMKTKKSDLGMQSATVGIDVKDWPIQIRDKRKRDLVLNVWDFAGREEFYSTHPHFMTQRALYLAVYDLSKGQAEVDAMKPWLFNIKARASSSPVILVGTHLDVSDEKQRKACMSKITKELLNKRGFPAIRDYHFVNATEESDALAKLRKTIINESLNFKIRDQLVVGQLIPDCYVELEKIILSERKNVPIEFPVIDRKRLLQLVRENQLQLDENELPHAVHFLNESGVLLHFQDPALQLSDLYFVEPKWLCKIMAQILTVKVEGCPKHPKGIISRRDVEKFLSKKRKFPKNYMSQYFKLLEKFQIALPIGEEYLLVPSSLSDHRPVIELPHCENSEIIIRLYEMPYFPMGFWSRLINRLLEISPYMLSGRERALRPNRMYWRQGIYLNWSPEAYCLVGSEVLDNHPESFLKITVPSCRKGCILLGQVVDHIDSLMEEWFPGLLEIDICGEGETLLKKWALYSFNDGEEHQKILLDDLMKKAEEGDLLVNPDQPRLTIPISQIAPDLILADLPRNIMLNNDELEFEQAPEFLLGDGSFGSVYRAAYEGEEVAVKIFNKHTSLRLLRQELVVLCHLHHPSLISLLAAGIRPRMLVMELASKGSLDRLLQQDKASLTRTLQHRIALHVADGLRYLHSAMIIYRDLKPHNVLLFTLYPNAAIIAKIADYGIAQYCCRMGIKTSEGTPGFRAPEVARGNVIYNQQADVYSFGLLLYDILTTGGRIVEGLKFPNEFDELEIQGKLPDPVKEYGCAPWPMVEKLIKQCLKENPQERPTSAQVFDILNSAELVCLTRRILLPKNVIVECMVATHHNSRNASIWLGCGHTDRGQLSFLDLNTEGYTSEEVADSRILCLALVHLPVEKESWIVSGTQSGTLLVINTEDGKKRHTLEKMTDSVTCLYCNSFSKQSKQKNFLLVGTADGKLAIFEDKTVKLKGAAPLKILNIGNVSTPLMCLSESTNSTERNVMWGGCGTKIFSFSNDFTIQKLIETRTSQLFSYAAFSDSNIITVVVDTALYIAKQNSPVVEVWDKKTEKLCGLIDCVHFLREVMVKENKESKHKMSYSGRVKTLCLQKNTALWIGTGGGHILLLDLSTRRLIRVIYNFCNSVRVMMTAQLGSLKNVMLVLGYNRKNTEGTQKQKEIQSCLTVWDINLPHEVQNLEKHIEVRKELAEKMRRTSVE

[15] = target: Leucine-rich repeat serine/threonine-protein kinase 2 (Homo sapiens) (UniProt Q5S007); conditions: at 1 µM
[16] = system: Leucine-rich repeat serine/threonine-protein kinase 2 (Homo sapiens), Q5S007 [G2019S]; conditions: at 0.1 µM
Sequence of Leucine-rich repeat serine/threonine-protein kinase 2 (Homo sapiens), Q5S007 [G2019S] (Q5S007 whole entry G2019S): as the sequence (Q5S007 whole entry) above, with G2019S counted along it

[17] = system: Leucine-rich repeat serine/threonine-protein kinase 2 (Homo sapiens), Q5S007 [G2019S]; conditions: at 1 µM

SMILES	inhibition [1]	inhibition [2]	inhibition [3]	inhibition [4]	inhibition [5]	inhibition [6]	inhibition [7]	inhibition [8]	inhibition [9]	inhibition [10]	inhibition [11]	inhibition [12]	inhibition [13]	inhibition [14]	inhibition [15]	inhibition [16]	inhibition [17]
CCOc1nccc2c1nc(-c1nonc1N)n2CC	5.64%	2.27%	6.31%	2.73%	1.9%	2.88%	2.64%	3.44%	2.45%	-1.34%	1.42%	-2.37%	1.89%	3.98%	8.96%	5.55%	11.8%
CS(=O)(=O)Nc1cccc(-c2ccc3c(NC(=O)C4CC4)n[nH]c3c2)c1	17.9%	2.95%	2.86%	1.35%	1.3%	1.25%	2.51%	1.61%	2.94%	8.26%	16.5%	4.95%	0.25%	1.1%	5.23%	2.67%	5.19%
COc1ccc2ncnc(Nc3ccc(OCc4ccccc4)cc3)c2c1	3.15%	5.76%	22.9%	1.97%	1.84%	3.6%	2.93%	3.51%	2.24%	-0.56%		3.13%	0.86%	1.61%	4.95%	2.19%	13.1%
N#Cc1c(NC(=O)c2ccccc2F)sc2c1CCCC2	-1.16%	2.43%	-1.67%	-3.51%	0.2%	-1.34%	-1.56%	-0.04%	1.18%	-2.08%	-0.64%	-1.41%	-0.41%	1.84%	1.84%	2.14%	3.2%
Cc1ccc(NC(=O)CC2CC2)cc1-c1ccc(C(=O)NCC2CC2)cc1	4.65%	1.53%	2.46%	-0.2%	2.11%	4.43%	6.22%	4.33%	4.96%	3.39%	2.03%	-2.97%	2.2%	2.09%	7.62%	3.23%	6.82%
COc1cc(Nc2nccc(-c3cnn4ncccc34)n2)cc(OC)c1	14.9%	9.16%	39.8%	4.5%	14.2%	3.83%	28.9%	4.91%	28.7%	-0.8%	10.1%	5.71%	18.6%	18.7%	24.4%	22.1%	62.9%
c1ccc(Cc2nc3ccc(Nc4ncnc5ccccc45)cc3[nH]2)cc1	3.79%	1.02%	9.72%	1.42%	-1.31%	4.95%	6.09%	4.48%	5.36%	3.87%	8.44%	-1.86%	1.52%	0.2%	4.18%	3.52%	9.17%
ON=C1CCc2cc(-c3nc(C4CCNCC4)[nH]c3-c3ccncc3)ccc21	1.37%	-1.71%	0.86%	1.57%	1.96%					-7.53%	10.2%	4%	-0.27%	1.51%	2.68%	0.74%	4.07%
CCCN1CCCC(c2ccc(Nc3nc(Nc4cc(F)ccc4C(N)=O)c4cc[nH]c4n3)c(OC)c2)C1 (stereo not drawn)	7.19%	5.09%	9.04%	7.83%	28.7%	11.6%	40.1%	11.2%	35.5%	1.24%	-4.64%	3.05%	3.34%	86.9%	88.3%	80.5%	83.5%
O=C(Nc1ccc(Oc2ccc3[nH]c(NC(=O)c4ccco4)nc3c2)cc1)Nc1cc(C(F)(F)F)ccc1F	37.4%	0.93%	21.9%		-9.02%	4.64%	60.7%	3.75%	72.5%	-0.98%	39.9%	-2.35%	0.94%	15.7%	15.8%	9.87%	51.6%
COc1cccc(-n2ncc3c(N/N=C/c4ccc(C)cc4)ncnc32)c1	4.49%	4.03%	13.8%	3.63%	11%	7.21%	11.2%	4.78%	6.08%	7.72%	0.4%	2.16%	4.05%	10.2%	18.8%	11.3%	27.9%
Cc1ccc2c(c1)/C(=N/Nc1ccc(S(N)(=O)=O)cc1)C(=O)N2	0.35%	-0.04%	5.49%	1.31%	1.47%	0.51%	3.31%	0.4%	3.37%	0.26%		2.09%	-0.03%	6.44%	13.1%	9.36%	46.2%
Cc1ccc2c(-c3ccnc(Nc4cccc(C(F)(F)F)c4)n3)c(-c3ccccc3)nn2n1	17.5%	53.8%	91.8%	0.09%	2.06%	6.35%	14.1%	4.17%	8.85%	4.15%	3.34%	2.03%	2.78%	1.87%	7.47%	2.59%	4.94%
Nc1nccc(-c2c(-c3ccc(F)cc3)ncn2CCCN2CCOCC2)n1	5.61%	2.87%	9.05%	-2.08%	1.23%	5.83%	6.07%	6.08%	7.12%	11.6%	2.86%	3.35%	2.13%	1.92%	1.82%	2.45%	2.14%
c1ccc(Nc2ncc(-c3ccccc3)o2)cc1	6.84%	2.4%	6.64%	-1.32%	1.41%	5.93%	7.7%	5.02%	4.39%	2.39%	0.56%	2.02%	2.65%	1.16%	4.27%	3.18%	8.98%

— ChEMBL document CHEMBL1961873, “Compounds: GSK PKIS; Assays: Nanosyn kinase panel” (2012)
